Many of the other results were omitted from the sample, so hits are more common in it than they were.
ALOX12 inh: Primary qHTS assay for inhibitors of human arachidonate 12S-lipoxygenase (ALOX12): Round 2 | AID 1671190, 2021 | purified 12hLO, xylenol orange hydroperoxide absorbance | Polyunsaturated fatty acid lipoxygenase ALOX12 (Homo sapiens), P18054 | Potency, µM (series often up to 108 µM), without a hit: at the highest dose activity change, negative = inhibition, usual class: inhibitors | 580,000 compounds, 1.1% hits; also: potency is read from the fitted curve at half-maximal effect
Target sequence (P18054 whole entry, looked up): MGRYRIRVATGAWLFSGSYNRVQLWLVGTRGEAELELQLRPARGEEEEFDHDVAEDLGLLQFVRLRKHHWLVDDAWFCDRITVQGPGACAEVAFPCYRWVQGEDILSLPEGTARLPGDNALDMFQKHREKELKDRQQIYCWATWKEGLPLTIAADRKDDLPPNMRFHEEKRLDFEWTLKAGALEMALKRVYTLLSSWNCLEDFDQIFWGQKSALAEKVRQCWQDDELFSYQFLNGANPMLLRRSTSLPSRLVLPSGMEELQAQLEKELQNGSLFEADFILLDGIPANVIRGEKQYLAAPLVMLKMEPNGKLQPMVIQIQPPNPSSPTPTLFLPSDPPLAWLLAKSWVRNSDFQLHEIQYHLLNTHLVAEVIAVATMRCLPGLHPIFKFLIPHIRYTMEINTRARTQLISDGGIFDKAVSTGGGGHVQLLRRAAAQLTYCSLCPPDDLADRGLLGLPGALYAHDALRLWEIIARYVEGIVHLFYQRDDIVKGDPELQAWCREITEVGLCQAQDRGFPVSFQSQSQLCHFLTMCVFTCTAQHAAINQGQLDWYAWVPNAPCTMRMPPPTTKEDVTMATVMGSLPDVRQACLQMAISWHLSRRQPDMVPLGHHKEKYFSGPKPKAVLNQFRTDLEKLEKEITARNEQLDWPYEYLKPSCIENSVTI
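Purified human 12hLO (150 nM final) in 25 mM Hepes, 0.01% Triton X-100, pH 7.0 was preincubated 15 min at room temperature with compound. Then 40 uM arachidonic acid was added, 30 min. Hydroperoxide was read by Fe-XO absorbance ratio 573/405 nm.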
HT1080-NT tox: qHTS for induction of synthetic lethality in tumor cells producing 2HG: qHTS for the HT-1080-NT fibrosarcoma cell line; 360,000 compounds, 1.6% hits; HT-1080-NT fibrosarcoma viability, CellTiter-Glo ATP luminescence, 48 h; Potency, µM (doses to about 46.1 µM), without a hit: top-dose activity, negative = less viability, actives largely listed as cytotoxic;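 also: NT is the 2HG producing partner of a matched IDH1 knockdown line; potency is read from the fitted curve at half-maximal effect; 0% = DMSO-treated cells and -100% = media-only wells without cells; nearly all actives have a fitted effect of over 55% in size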
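Fibrosarcoma NT cells, 750 per well in 5% FBS RPMI, were exposed to compound for 48 hours. Viability: CellTiter-Glo luminescence.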
HT1080 IDH1KD tx: qHTS for induction of synthetic lethality in tumor cells producing 2HG: qHTS for the HT-1080-IDH1KD cell line; 360,000 compounds, 2% hits; HT-1080 IDH1 knockdown viability, ATP luminescence, 48 h; Potency, µM (highest dose often 46.1 µM), for the others: top-dose activity, negative = toxicity, hits mostly cytotoxic;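 also: potency is read from the fitted curve at half-maximal effect; 0% = DMSO wells and -100% = cell-free medium wells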
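% activity derives from luminescence (CellTiter-Glo), normalised to DMSO and no-cell wells. HT-1080-IDH1KD cells, 750/well, had 48 h compound exposure at 37 °C.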
IL1B secr inh: qHTS for Inhibitors of Inflammasome Signaling: IL-1-beta AlphaLISA Primary Screen; THP-1 LPS/ATP IL-1B secretion, AlphaLISA, 16 h; active compounds read low; activity change, % at 57.5 µM; 360,000 compounds, 4.7% hits; in the data active = activity change below about -50%; inconclusive = mostly about -30% to -49%
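THP-1 cells pretreated 1 hr with compounds (up to 57.5 uM final), then stimulated with LPS (250 ng/mL final) plus ATP (1.25 mM final); secreted IL-1B measured by AlphaLISA after 16 hr, decreased signal indicating inhibition.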
TDP1 cell CPT: qHTS for Inhibitors of human tyrosyl-DNA phosphodiesterase 1 (TDP1): qHTS in cells in presence of CPT; chicken DT40 Tdp1-/-;hTDP1 cells + 20 nM CPT, ATP luminescence, 48 h; Potency, µM (top dose mostly 46.2 µM), for inactives: at the top dose activity change, negative = growth inhibition, actives largely listed as inhibitors; 420,000 compounds, 12% hits; also: potency is read from the fitted curve at half-maximal effect; nearly all actives have a fitted effect of over 55% in size
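Cell growth measured by CellTiter-Glo luminescence after a minimum 48 h, 37 C compound exposure with 20 nM CPT in Tdp1-knockout DT40 cells stably expressing hTDP1, seeded 400/well; qHTS titration format.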
TDP1 cell noCPT: qHTS for Inhibitors of human tyrosyl-DNA phosphodiesterase 1 (TDP1): qHTS in cells in absence of CPT; DT40 Tdp1-/- hTDP1 cells, no CPT, ATP luminescence, 48 h; Potency, µM (doses to about 46.2 µM), without a hit: at the top dose activity change, negative = growth inhibition, most hits filed as inhibitors; 420,000 compounds, 15% hits; AID 686978, 2013; also: potency is read from the fitted curve at half-maximal effect; nearly all actives have a fitted effect of over 55% in size
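Chicken DT40 Tdp1-/- cells stably complemented with human TDP1 were seeded at 400 cells/well with DMSO in place of 20 nM camptothecin. After compound pinning, cells grew at least 48 hr at 37 °C; viability read by CellTiter-Glo luminescence.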
Numbers without * were called inactive; ? = inconclusive; · = no result shown. Unless noted, calls follow the shape of the dose curve; as a rule, active = well fitted curve in the direction sought with a large enough effect; inconclusive = small, poorly fitted or top-dose-only effect, or another doubt; inactive = no such curve, though single readings can be large; an effect the other way counts as inactive or inconclusive. Unless noted, % is scaled to controls: 0 for no effect and ±100 for the full control effect.

SMILES | ALOX12 inh | HT1080-NT tox | HT1080 IDH1KD tx | IL1B secr inh | TDP1 cell CPT | TDP1 cell noCPT
O=C(C=Cc1cccc(O)c1)c1ccccc1O | ? | ? | ? | -93* | ? | 15µM*
Cc1ccc(Cn2cnc3ccccc32)cc1C | 3% | -8% | -30% | 3 | 13µM* | 16µM*
CCOC(=O)N1CCN(C(=O)C[C@@H]2C[C@@]3(C(=O)OCC)CCC=C3N(Cc3ccccc3)C2=O)CC1 | -3% | 21% | 15% | -3 | -18% | -5%
Cc1cccc(-n2ncc3c(=O)[nH]c(SCC(=O)N4CC(=O)Nc5ccccc54)nc32)c1 | 0% | 1% | 7% | 47 | ? | 16µM*
Cc1ccc(-n2cnc3cc(C(=O)NCc4ccccc4Cl)ccc32)c(C)c1 | -13% | · | · | · | 23µM* | 23µM*
Fc1ccc(-n2ncc3c(Nc4ccc(Oc5ccc(Cl)cc5)cc4)ncnc32)cc1 | -16% | · | · | · | ? | 18µM*
Cc1ccc2sc(N3CCN(C(=O)CCS(=O)(=O)c4ccc(F)cc4)CC3)nc2c1C | ? | · | · | · | 4.1µM* | 2.6µM*
O=C(CC1CCOC2(CCN(C(=O)c3ccccc3)CC2)C1)N1CCCC1 (configuration not stated) | 60% | · | · | · | · | ·
COc1ccc(Cn2c(-c3ccc(Br)cc3)c[n+]3ccccc23)cc1 | -18% | ? | ? | -61* | 1.8µM* | 2.1µM*
COc1ccc(-c2noc(N3CCC(C(=O)NC(C)c4ccccc4)CC3)n2)cc1 (configuration not stated) | 2% | 0% | -11% | -1 | ? | 26µM*
C=CCc1c(C)nc(C)nc1N/N=C/c1ccccc1O | 19% | 6% | -23% | 12 | 26µM* | 23µM*
Cc1ccc2c(=O)cc(C(=O)Nc3cccc(Cl)c3C)oc2c1C | -4% | · | · | · | 2% | -9%
O=C1c2ccccc2-c2cc(Br)ccc2NC1O (configuration not stated) | -24% | 0% | -14% | 1 | -20% | ?
Cc1cccc2c1ccn2CCC(=O)Nc1nnc(C(C)C)s1 | -25% | · | · | · | · | ·
COc1ccc(NC(=O)NCCCN2CCN(c3cc(C)ccc3C)CC2)cc1 | 16% | ? | ? | -28 | 8.2µM* | 8.2µM*
COc1ccccc1N1CCN(C(=O)c2ccc3nc(-c4ccco4)c(-c4ccco4)nc3c2)CC1 | ? | ? | ? | ? | ? | 21µM*
Cc1ccsc1CN1CCCOCCNC(=O)[C@@H]2CCCC[C@@H]21 | 8% | · | · | · | · | ·
CC(C)=C1C2CCC1C(C(=O)Nc1sc(C)c(-c3ccc(C(C)C)cc3)c1C(N)=O)C2C(=O)O (configuration not stated) | ? | ? | 16µM* | -28 | 16µM* | 16µM*
Cn1c(CCNC(=O)C2CCN(c3cn[nH]c(=O)c3)C2)nc2ccccc21 (configuration not stated) | 60% | · | · | · | · | ·
Cc1ccc(C(=O)CC(NCCO)C(=O)O)cc1 (configuration not stated) | -7% | · | · | · | · | ·
Cc1ccc(N=C2SC(C(=O)Nc3ccc(OC(F)(F)F)cc3)C(N)=C2C(=O)Nc2c(C)cc(C)cc2C)cc1 (configuration not stated) | ? | 15µM* | 18µM* | -104* | ? | ?
